The text below walks through data of PubChem BioAssay (NCI).

About 83,000 compounds went through this panel and 20% of them were active in at least one assay; those are over-represented in the sample as a whole.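 Assay: single dose, 48 h. Readout: percent growth (0 = no net growth; negative = cell death). Active: <10.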 The source made the active and inactive calls.

In the first test the test system is HOP-92 NSCLC. Put plainly: NCI-60 one-dose screen, 48 h (100 = growth as untreated, 0 = no growth, -100 = all killed). The conditions noted are these: 10 µM unless noted.
As for `CN1CCN(C(=O)[C@]23CCC(C)(C)C[C@H]2C2=CC[C@@H]4[C@@]5(C)C/C(=C/c6ccncc6)C(=O)C(C)(C)[C@@H]5CC[C@@]4(C)[C@]2(C)CC3)CC1`, the growth is 41% (inactive).

Take `C=C(C)[C@@H]1CC[C@]2(C(=O)N3CCN(C)CC3)CC[C@]3(C)[C@H](CC[C@@H]4[C@@]5(C)C/C(=C/c6cccnc6)C(=O)C(C)(C)[C@@H]5CC[C@]43C)[C@@H]12`: the growth was 52.8% (inactive).

Take `N/C(=N\C(N)=N\c1nc2ccccc2s1)c1cccc(Cl)c1`: the growth was 108% (inactive).

As for `CCOC(=O)Nc1ccc(-c2ccc3c(c2)NC(=O)/C3=C\c2ccc[nH]2)cc1`, the growth was 102% (inactive).

For `CCNC(=O)Oc1ccc(/C(=C(\C)c2ccccc2)c2ccc(OCCN(CC)CC)cc2)cc1`, the growth is 70.9% (inactive).

For the molecule `CCOC(=O)/C(C#N)=C1/NNC(=Nc2cccnc2)S1`, the growth is 93.9% (inactive).

As to `COc1cccc(-c2nc3occn3c2-c2ccnc(NCCCNS(=O)(=O)c3ccc(C(F)(F)F)cc3)n2)c1`, the growth is 104% (inactive).

Regarding `CC(=O)Nc1ccc(-n2cnc3cc(-c4ccc(OCCN5CCCCC5)cc4)ccc32)cc1`, the growth is 105% (inactive).

Take `Cn1ccnc1C(=O)/C=C/c1ccc(CC(=O)Nc2ccc(Cl)cc2)cc1`: the growth is 72% (inactive).

As for `C=CCN1C(=O)/C(=C/C(=O)OC)S/C1=N\NC(=O)c1cc2ccc1/C=C\c1ccc(cc1)/C=C\2`, the growth was 81.4% (inactive).

Regarding `COc1ccc(/C=C(\C#N)n2nc3cccc(F)c3n2)cc1`, the growth was 96.1% (inactive).

For `N/C(=N\C(N)=N\c1nc2ccccc2s1)c1cnccn1`, the growth was 47% (inactive).

With `Cc1c(C(=O)NCCC(=O)NO)sc2ncnc(Nc3ccc(NC(=O)Nc4cccc(C(F)(F)F)c4)cc3)c12`, the growth is 115% (inactive).

Consider `O=C(Nc1ccc(-c2ccc3c(c2)NC(=O)/C3=C\c2ccc[nH]2)cc1)NC1CC1`, for which the growth was 125% (inactive).

With `S=c1cc(S)c2cc(Br)ccc2[nH]1`, the growth was 88.5% (inactive).

Consider `CCCCOc1ccc(/C=N/Nc2cc(C)nc3ccc(Br)cc23)cc1`, for which the growth is 68% (inactive).

As for `N/C(=N\C(N)=N\c1nc2ccccc2s1)c1ccnc(Br)c1`, the growth was 47% (inactive).

As for `COc1cc(NC(C)CCCNC(=O)CCC(=O)NCCCNCCCCCCCCNCCCNC(=O)CCC(=O)NCCCC(C)Nc2cc(OC)cc3cccnc23)c2ncccc2c1` (centres undefined), the growth is 54.2% (inactive).

As for `COc1cc2nc(-c3ccc(C(F)(F)F)cc3)cc(OCCCN3CCOCC3)c2cc1OC`, the growth was 11.2% (inactive).

For `O=C(Cn1c[n+](CC(=O)c2ccc(-c3ccccc3)cc2)c2ccccc21)Nc1cccc2cccnc12`, the growth was -4.57% (active).

For the molecule `CC(Oc1ccc(C(=O)O)cc1C(F)(F)F)c1ccc(Oc2ccccc2)cn1` (centres undefined), the growth was 97.8% (inactive).

In the case of `O=C(Nc1ccc(F)cc1)Nc1ccc(NC(=O)c2cc(Cl)nc3ccccc23)cc1`, the growth is 23.5% (inactive).

`O=C(CCN1CCCC1)Nc1ccc2c(Nc3ccc(F)cc3)c3ccccc3nc2c1`: the growth is 4.17% (active).

As for `CC(Sc1nc2ccccc2c(=O)n1CCc1ccc(S(N)(=O)=O)cc1)C(=O)Nc1ccc(Cl)cc1` (centres undefined), the growth is 107% (inactive).

Turning to `O=C(N/N=C/c1cc2ccccc2n2nnnc12)Nc1ccccc1`, the growth was 105% (inactive).

Regarding `CC1(C)CC(=O)C2=C(C1)N(c1ccc(F)cc1F)C(N)=C(C#N)C2c1cc(Br)ccc1F` (centres undefined), the growth was 119% (inactive).

The test system of another test is NCI-H522 lung. The description is as above. The conditions noted are these: 10 µM unless noted.
For `O=C(/C=C/c1ccc(Cl)cc1)c1ccc(NC(=O)N2CCN(c3cc4c(cc3F)c(=O)c(C(=O)O)cn4C3CC3)CC2)cc1`, the growth was 66.9% (inactive).

With `O=C(/C=C(/C=C/c1csc2ccccc12)OB(F)F)/C=C/c1csc2ccccc12`, the growth is 2.34% (active).

For `CN1CCN(C(=O)[C@]23CCC(C)(C)C[C@H]2C2=CC[C@@H]4[C@@]5(C)C/C(=C/c6cccnc6)C(=O)C(C)(C)[C@@H]5CC[C@@]4(C)[C@]2(C)CC3)CC1`, the growth was 49.4% (inactive).

`CC1=CCC(OC(=O)C(C)(O)CCC(O)(C(=O)OC2(C)C=CC(O)(C(C)C)CC2)C(C)C)(C(C)C)CC1` (centres undefined): the growth was 93.7% (inactive).

Take `NC1=NN=C(N)C1=Cc1cc2ccccc2n2nnnc12`: the growth is 95% (inactive).

On to `COc1ccc(NC(N)=NCCCOc2ccc(F)cc2)cc1`, for which the growth was 85.5% (inactive).

Take `O=C1c2ccc3c4c(ccc(c24)C(=O)N1CCCNCc1ccccc1)C(=O)N(CCCNCc1ccccc1)C3=O`: the growth was -91.2% (active).

In the case of `O=C(NCCNc1nccc(-c2c(-c3cccc(F)c3)nc3sccn23)n1)c1ccc(Cl)cc1`, the growth is 68.4% (inactive).

As for `C=C1C(=O)O[C@H]2[C@H]1CC/C(COC(=O)NCCc1c[nH]c3ccc(OC)cc13)=C\CC[C@@]1(C)O[C@@H]21`, the growth was -74.2% (active).

Consider `COc1cc(CC(=O)c2ccc(O)c(OC)c2)ccc1O`, for which the growth is 88.4% (inactive).

Turning to `CCN(CC)c1ccc(/C=N/NC(=O)CSc2nc3ccccc3c(=O)n2CCc2ccc(S(N)(=O)=O)cc2)c(O)c1`, the growth is -14.6% (active).

With `Cc1ccc(-n2c3c(c(-c4ccccc4)c2-c2ccccc2)C2=NCCN2C=N3)cc1`, the growth was 80.2% (inactive).

Turning to `CN1CCN(C(=O)[C@]23CCC(C)(C)C[C@H]2C2=CC[C@@H]4[C@@]5(C)C/C(=C/c6ccncc6)C(=O)C(C)(C)[C@@H]5CC[C@@]4(C)[C@]2(C)CC3)CC1`, the growth is 55.9% (inactive).

With `C=C(C)[C@@H]1CC[C@]2(C(=O)N3CCN(C)CC3)CC[C@]3(C)[C@H](CC[C@@H]4[C@@]5(C)C/C(=C/c6cccnc6)C(=O)C(C)(C)[C@@H]5CC[C@]43C)[C@@H]12`, the growth was 59% (inactive).

As for `N/C(=N\C(N)=N\c1nc2ccccc2s1)c1cccc(Cl)c1`, the growth is 87.5% (inactive).

For the molecule `CCOC(=O)Nc1ccc(-c2ccc3c(c2)NC(=O)/C3=C\c2ccc[nH]2)cc1`, the growth was 97.8% (inactive).

Take `CCNC(=O)Oc1ccc(/C(=C(\C)c2ccccc2)c2ccc(OCCN(CC)CC)cc2)cc1`: the growth is 93.7% (inactive).

As to `CCOC(=O)/C(C#N)=C1/NNC(=Nc2cccnc2)S1`, the growth was 85.3% (inactive).

`COc1cccc(-c2nc3occn3c2-c2ccnc(NCCCNS(=O)(=O)c3ccc(C(F)(F)F)cc3)n2)c1`: the growth was 86.9% (inactive).

On to `CC(=O)Nc1ccc(-n2cnc3cc(-c4ccc(OCCN5CCCCC5)cc4)ccc32)cc1`, for which the growth was 91.9% (inactive).

Regarding `Cn1ccnc1C(=O)/C=C/c1ccc(CC(=O)Nc2ccc(Cl)cc2)cc1`, the growth is 6.86% (active).

On to `C=CCN1C(=O)/C(=C/C(=O)OC)S/C1=N\NC(=O)c1cc2ccc1/C=C\c1ccc(cc1)/C=C\2`, for which the growth was 60.7% (inactive).

On to `COc1ccc(/C=C(\C#N)n2nc3cccc(F)c3n2)cc1`, for which the growth was 93% (inactive).

On to `N/C(=N\C(N)=N\c1nc2ccccc2s1)c1cnccn1`, for which the growth is 22.4% (inactive).

Regarding `Cc1c(C(=O)NCCC(=O)NO)sc2ncnc(Nc3ccc(NC(=O)Nc4cccc(C(F)(F)F)c4)cc3)c12`, the growth was 94.4% (inactive).

For the molecule `O=C(Nc1ccc(-c2ccc3c(c2)NC(=O)/C3=C\c2ccc[nH]2)cc1)NC1CC1`, the growth is 89.6% (inactive).

As to `S=c1cc(S)c2cc(Br)ccc2[nH]1`, the growth was 68.1% (inactive).

Consider `CCCCOc1ccc(/C=N/Nc2cc(C)nc3ccc(Br)cc23)cc1`, for which the growth was 76.9% (inactive).

As to `N/C(=N\C(N)=N\c1nc2ccccc2s1)c1ccnc(Br)c1`, the growth is 9.9% (active).

`COc1cc(NC(C)CCCNC(=O)CCC(=O)NCCCNCCCCCCCCNCCCNC(=O)CCC(=O)NCCCC(C)Nc2cc(OC)cc3cccnc23)c2ncccc2c1` (centres undefined): the growth is 47.3% (inactive).

With `COc1cc2nc(-c3ccc(C(F)(F)F)cc3)cc(OCCCN3CCOCC3)c2cc1OC`, the growth is 14.6% (inactive).

With `O=C(Cn1c[n+](CC(=O)c2ccc(-c3ccccc3)cc2)c2ccccc21)Nc1cccc2cccnc12`, the growth is 2.6% (active).

In the case of `CC(Oc1ccc(C(=O)O)cc1C(F)(F)F)c1ccc(Oc2ccccc2)cn1` (centres undefined), the growth was 88.2% (inactive).

Take `O=C(Nc1ccc(F)cc1)Nc1ccc(NC(=O)c2cc(Cl)nc3ccccc23)cc1`: the growth is 61.7% (inactive).

As to `O=C(CCN1CCCC1)Nc1ccc2c(Nc3ccc(F)cc3)c3ccccc3nc2c1`, the growth was -22.6% (active).

On to `CC(Sc1nc2ccccc2c(=O)n1CCc1ccc(S(N)(=O)=O)cc1)C(=O)Nc1ccc(Cl)cc1` (centres undefined), for which the growth is 56.3% (inactive).

For the molecule `O=C(N/N=C/c1cc2ccccc2n2nnnc12)Nc1ccccc1`, the growth was 93.6% (inactive).

In the case of `CC1(C)CC(=O)C2=C(C1)N(c1ccc(F)cc1F)C(N)=C(C#N)C2c1cc(Br)ccc1F` (centres undefined), the growth was 80.7% (inactive).
